Measurements as given in article PMC7862700, “An all-to-all approach to the identification of sequence-specific readers for epigenetic DNA modifications on cytosine”.

Key:
Experiment in all cases: DAPPL (digital affinity profiling via proximity ligation, sequencing); 10 mM Tris-HCl pH 7.5, 50 mM NaCl, 1 mM DTT, 4% glycerol, room temperature, 30 min; GST-TFs on glutathione beads, 16-mer random dsDNA library, 0.1% formaldehyde crosslink after washing; high values mean tight binding
[1] = molecular target: T1, FEV (Homo sapiens, UniProt Q99581 1-238); details: protein: recombinant; tags: N-terminal GST; dsDNA, one strand shown
T1 sequence: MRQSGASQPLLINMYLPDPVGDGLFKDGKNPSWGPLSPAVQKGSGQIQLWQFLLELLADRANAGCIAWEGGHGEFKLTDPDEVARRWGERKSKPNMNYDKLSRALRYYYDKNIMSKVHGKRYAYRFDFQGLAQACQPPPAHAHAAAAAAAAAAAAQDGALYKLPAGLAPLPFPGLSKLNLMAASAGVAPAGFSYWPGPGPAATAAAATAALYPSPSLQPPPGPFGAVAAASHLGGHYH
In short: (§1)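 Each value of binding signal is a hexamer's read frequency for a factor divided by the same hexamer's frequency in the tag-only sample. Barcoded, bead-captured GST fusions of human transcription factors made in yeast were pooled with that sample and incubated with 200 nmole of a random double-stranded 16-mer DNA library in Tris/NaCl/DTT/glycerol buffer at room temperature for 30 min. Washing, 0.1% formaldehyde crosslinking, proximity ligation, PCR and Illumina NextSeq500 sequencing followed.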

[2] = molecular target: ETV5 (Homo sapiens, UniProt P41161 1-510); details: protein: recombinant; tags: N-terminal GST; dsDNA, one strand shown
In short: as §1

[3] = molecular target: HSF1 (Homo sapiens, UniProt Q00613 1-529); details: protein: recombinant; tags: N-terminal GST; chain copies: 3; dsDNA, one strand shown
In short: as §1

[4] = molecular target: T2, SPIC (Homo sapiens, UniProt Q8N5J4 1-248); details: protein: recombinant; tags: N-terminal GST; dsDNA, one strand shown
T2 sequence: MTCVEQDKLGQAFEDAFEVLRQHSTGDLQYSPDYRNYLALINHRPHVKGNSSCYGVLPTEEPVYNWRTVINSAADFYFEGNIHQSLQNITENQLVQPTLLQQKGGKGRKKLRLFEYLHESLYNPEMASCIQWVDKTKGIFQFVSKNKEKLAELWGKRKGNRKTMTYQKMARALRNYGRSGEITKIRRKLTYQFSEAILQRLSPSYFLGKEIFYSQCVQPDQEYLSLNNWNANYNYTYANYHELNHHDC
In short: as §1

[5] = molecular target: ELF4 (Homo sapiens, UniProt Q99607 1-663); details: protein: recombinant; tags: N-terminal GST; dsDNA, one strand shown
In short: as §1

[6] = molecular target: T3, ELK4 (Homo sapiens, UniProt P28324-2 1-405); details: protein: recombinant; tags: N-terminal GST; dsDNA, one strand shown
T3 sequence: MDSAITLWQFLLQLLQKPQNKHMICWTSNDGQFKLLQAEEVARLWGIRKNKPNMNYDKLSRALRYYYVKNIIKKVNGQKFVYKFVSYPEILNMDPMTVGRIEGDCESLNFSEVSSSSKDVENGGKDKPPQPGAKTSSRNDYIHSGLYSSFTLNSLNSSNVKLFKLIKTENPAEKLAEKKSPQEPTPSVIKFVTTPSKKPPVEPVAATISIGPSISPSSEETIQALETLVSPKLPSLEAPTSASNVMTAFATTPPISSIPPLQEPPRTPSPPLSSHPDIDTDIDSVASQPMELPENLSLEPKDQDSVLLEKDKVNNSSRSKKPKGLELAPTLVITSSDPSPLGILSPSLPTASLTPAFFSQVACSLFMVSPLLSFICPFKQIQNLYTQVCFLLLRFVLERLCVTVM
In short: as §1

[7] = molecular target: T4, ETV2 (Homo sapiens, UniProt O00321 1-342); details: protein: recombinant; tags: N-terminal GST; dsDNA, one strand shown
T4 sequence: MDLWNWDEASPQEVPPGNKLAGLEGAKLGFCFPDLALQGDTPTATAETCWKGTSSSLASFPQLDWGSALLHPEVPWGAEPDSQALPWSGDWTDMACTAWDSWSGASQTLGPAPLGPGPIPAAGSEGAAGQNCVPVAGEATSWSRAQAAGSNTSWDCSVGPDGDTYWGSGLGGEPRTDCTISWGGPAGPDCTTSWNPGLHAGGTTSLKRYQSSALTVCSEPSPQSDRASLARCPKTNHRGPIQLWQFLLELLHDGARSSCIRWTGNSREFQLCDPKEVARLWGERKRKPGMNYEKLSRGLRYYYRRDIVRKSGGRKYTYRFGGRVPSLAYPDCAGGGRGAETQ
In short: as §1

[8] = molecular target: T5, ELF3 (Homo sapiens, UniProt P78545 1-371); details: protein: recombinant; tags: N-terminal GST; dsDNA, one strand shown
T5 sequence: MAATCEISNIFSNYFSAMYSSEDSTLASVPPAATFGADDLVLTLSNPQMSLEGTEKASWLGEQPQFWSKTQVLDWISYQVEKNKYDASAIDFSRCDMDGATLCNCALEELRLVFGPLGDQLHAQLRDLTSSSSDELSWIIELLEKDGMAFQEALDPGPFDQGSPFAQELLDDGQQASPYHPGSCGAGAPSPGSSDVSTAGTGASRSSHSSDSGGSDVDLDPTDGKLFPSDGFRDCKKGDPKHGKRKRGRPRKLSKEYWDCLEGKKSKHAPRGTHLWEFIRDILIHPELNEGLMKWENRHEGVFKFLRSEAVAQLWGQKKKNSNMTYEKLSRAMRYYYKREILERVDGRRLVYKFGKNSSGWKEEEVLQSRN
In short: as §1

[9] = molecular target: CRX (Homo sapiens, UniProt O43186 1-299); details: protein: recombinant; tags: N-terminal GST; dsDNA, one strand shown
In short: as §1

[10] = molecular target: ETV1 (Homo sapiens, UniProt P50549 1-477); details: protein: recombinant; tags: N-terminal GST; dsDNA, one strand shown
In short: as §1

Chain of ETV1 (P50549 whole entry): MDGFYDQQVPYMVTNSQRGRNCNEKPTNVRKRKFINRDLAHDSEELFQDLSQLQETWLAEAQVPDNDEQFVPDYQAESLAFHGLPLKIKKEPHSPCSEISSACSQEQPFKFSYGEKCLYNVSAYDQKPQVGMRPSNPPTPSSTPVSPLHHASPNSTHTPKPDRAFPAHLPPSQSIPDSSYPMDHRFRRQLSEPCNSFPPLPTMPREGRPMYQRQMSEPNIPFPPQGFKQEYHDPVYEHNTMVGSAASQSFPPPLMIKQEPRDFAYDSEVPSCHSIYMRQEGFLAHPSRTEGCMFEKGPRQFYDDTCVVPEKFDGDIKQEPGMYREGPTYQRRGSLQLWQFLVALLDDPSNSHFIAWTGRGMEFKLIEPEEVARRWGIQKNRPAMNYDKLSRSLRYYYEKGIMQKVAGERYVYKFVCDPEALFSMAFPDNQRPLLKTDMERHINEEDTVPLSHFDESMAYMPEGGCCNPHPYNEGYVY
Chain of ELF4 (Q99607 whole entry): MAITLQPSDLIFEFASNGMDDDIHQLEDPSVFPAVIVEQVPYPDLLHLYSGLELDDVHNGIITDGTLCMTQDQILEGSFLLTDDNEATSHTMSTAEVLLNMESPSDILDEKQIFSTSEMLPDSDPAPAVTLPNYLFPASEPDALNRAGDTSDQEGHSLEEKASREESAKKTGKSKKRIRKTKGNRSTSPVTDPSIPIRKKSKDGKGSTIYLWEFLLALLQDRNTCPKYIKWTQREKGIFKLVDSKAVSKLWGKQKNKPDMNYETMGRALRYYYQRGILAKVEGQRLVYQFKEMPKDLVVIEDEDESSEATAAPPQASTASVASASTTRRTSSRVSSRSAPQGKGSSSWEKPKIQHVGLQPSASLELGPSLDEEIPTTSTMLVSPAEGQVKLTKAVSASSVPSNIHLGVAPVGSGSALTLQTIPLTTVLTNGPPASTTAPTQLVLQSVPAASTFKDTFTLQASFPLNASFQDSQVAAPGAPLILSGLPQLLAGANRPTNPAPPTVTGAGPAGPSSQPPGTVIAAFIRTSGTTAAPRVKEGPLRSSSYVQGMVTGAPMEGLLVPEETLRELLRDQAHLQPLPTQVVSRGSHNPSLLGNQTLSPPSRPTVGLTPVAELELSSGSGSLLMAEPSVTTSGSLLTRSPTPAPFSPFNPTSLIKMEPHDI
Chain of ETV5 (P41161 whole entry): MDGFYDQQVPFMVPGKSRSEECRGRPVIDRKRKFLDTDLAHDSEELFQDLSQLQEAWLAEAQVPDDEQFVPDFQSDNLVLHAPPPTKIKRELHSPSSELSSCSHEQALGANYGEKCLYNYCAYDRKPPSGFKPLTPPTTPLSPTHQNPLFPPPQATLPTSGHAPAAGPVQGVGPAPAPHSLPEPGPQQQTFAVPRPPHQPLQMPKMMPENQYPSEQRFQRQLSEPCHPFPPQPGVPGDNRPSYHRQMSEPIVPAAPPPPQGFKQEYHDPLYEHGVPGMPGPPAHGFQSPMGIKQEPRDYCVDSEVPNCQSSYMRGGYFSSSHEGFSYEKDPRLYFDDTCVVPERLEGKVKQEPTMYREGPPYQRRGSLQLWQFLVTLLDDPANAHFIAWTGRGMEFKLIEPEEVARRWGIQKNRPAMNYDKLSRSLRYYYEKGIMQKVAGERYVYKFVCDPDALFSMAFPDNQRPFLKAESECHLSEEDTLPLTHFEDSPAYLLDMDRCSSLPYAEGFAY
Chain of CRX (O43186 whole entry): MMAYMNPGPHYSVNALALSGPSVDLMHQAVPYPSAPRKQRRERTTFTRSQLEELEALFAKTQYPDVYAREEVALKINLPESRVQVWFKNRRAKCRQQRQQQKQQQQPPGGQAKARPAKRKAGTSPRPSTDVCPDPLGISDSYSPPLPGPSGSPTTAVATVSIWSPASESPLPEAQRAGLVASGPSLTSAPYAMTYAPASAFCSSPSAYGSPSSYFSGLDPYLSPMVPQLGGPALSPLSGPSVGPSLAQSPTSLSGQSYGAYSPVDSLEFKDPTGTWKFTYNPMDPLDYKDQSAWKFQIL
Chain of HSF1 (Q00613 whole entry): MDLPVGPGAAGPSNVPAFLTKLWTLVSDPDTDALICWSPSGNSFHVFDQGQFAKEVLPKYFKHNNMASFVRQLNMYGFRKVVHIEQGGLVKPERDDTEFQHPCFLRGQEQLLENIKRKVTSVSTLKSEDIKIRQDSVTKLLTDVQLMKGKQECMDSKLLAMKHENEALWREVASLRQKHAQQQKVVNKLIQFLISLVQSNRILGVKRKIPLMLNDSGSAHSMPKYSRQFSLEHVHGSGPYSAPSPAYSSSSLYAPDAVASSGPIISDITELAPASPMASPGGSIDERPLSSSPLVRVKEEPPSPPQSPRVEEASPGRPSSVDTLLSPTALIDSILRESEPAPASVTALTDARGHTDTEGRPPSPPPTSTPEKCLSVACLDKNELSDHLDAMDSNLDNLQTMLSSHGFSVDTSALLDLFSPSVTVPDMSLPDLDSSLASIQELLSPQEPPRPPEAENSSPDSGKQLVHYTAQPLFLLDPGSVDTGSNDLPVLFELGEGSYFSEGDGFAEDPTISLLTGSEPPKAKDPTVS

TCGATT
binding signal [1]: 1.02 fold enrichment (6-mer frequency, TF over GST control)
binding signal [2]: 1.12 fold enrichment (6-mer frequency, TF over GST control)
binding signal [3]: 1.48 fold enrichment (6-mer frequency, TF over GST control)
binding signal [4]: 1.2 fold enrichment (6-mer frequency, TF over GST control)
binding signal [5]: 1.19 fold enrichment (6-mer frequency, TF over GST control)
binding signal [6]: 1.14 fold enrichment (6-mer frequency, TF over GST control)
binding signal [7]: 1.04 fold enrichment (6-mer frequency, TF over GST control)
binding signal [8]: 1.1 fold enrichment (6-mer frequency, TF over GST control)
binding signal [9]: 1.37 fold enrichment (6-mer frequency, TF over GST control)
binding signal [10]: 1.14 fold enrichment (6-mer frequency, TF over GST control)
